Here are results for 57 molecules from PubChem BioAssay AID1259415 (National Center for Advancing Translational Sciences (NCATS), 2018).

Molecules are shown by their SMILES. Among all 410,000 compounds or so, about 18,000 (4.4%) were called active. Another 7% or so got no clear call; they are omitted. Rule as the data show it: active = activity change below about -60%; inconclusive = no clear call, values can overlap the other calls; inactive = above about -39%. What follows is part of a selection rich in actives, with near analogues and random picks from the rest.
% is scaled to controls: 0 for no effect and ±100 for the full control effect.

A short description of this assay: qHTS Assay for inhibitors of the human cytomegalovirus (HCMV). Conditions: HFF cells, HCMV-luciferase reporter, 72 h; at 57.5 µM; stronger effect = lower value. The method in brief:
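Human foreskin fibroblasts infected with luciferase-reporter HCMV at MOI 1 PFU/cell, compounds at two doses. Luciferase measured 72 h post infection; normalized to buffer-only basal and Salinomycin (10uM) controls.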
Consider `CC(OC(=O)/C=C/c1ccccc1)C(=O)Nc1ccc(C(N)=O)cc1` (configuration not stated), for which the activity change, negative = inhibition was -26.6% (inactive).
In the case of `COc1ccc(-c2nc3ccccc3s2)cc1NC(=O)COc1ccccc1C` it was 47.9% (inactive); in that of `CC(C)OCCCn1c(SCC(=O)c2ccccc2)nc2c(sc3ccccc32)c1=O`, -3.18% (inactive).
As to `Cc1cc(C)c(NC(=O)CN2C(=O)c3cccnc3Oc3ccc(Cl)cc32)c(C)c1`, the activity change, negative = inhibition is 0% (inactive).
In the case of `COc1ccc(CNC(=O)CNC(=O)c2sc3ccccc3c2Cl)cc1OC` it was -67.8% (active); in that of `CCOC(=O)C1CCN(c2csc3ccc(C)cc3c2=O)CC1`, -4.71% (inactive).
In the case of `COc1cccc(NC(=O)c2ccccc2N(Cc2ccccc2)S(C)(=O)=O)c1` it was -6.12% (inactive); in that of `CCn1c(SCC(=O)NC2CCCC2)nnc1-c1ccoc1C`, -17.9% (inactive); in that of `O=C(COC(=O)c1cc(S(=O)(=O)N2CCOCC2)ccc1F)NC1CC1`, -20.2% (inactive).
As to `COc1ccc(NC(=O)C[C@H]2C(=O)N(CCc3ccccc3)C[C@@H]2C)cc1`, the activity change, negative = inhibition was 5.53% (inactive).
Consider `CCc1ccccc1NC(=O)Cn1c(=O)n(CC2CCC(C(=O)NCCc3ccccc3)CC2)c(=O)c2ccccc21` (configuration not stated), for which the activity change, negative = inhibition was 17.8% (inactive).
In the case of `COc1ccc(C)cc1NC(=O)CCc1c(C)nn(-c2ccc(N3CCOCC3)nn2)c1C` it was 39.1% (inactive); in that of `COc1ccccc1CN1CCC(CNC(=O)c2cnn(-c3cccc(Cl)c3)c2C2CCN(C(=O)OC(C)(C)C)CC2)CC1`, -108% (active); in that of `O=C(CCS(=O)(=O)c1cc(Br)cc2c1N(C(=O)C1CC1)CC2)Nc1ccc(Br)cc1F`, -5.42% (inactive).
Take `COCC1CCCCN1C(=O)c1cc(COc2ccc(C)c(C)c2)on1` (configuration not stated): the activity change, negative = inhibition was 50.2% (inactive).
As to `Cc1ccc(C)n1-c1nnc(N2CCC(C(=O)NCc3ccccc3Cl)CC2)s1`, the activity change, negative = inhibition was -16.5% (inactive).
In the case of `COc1cccc(N2CC(NC(=O)/C=C\c3ccccc3)CC2=O)c1` (configuration not stated) it was 81.9% (inactive); in that of `Cc1ccc2nc(N3CCN(c4cccc(Cl)c4)CC3)c3nnnn3c2c1`, -71.6% (active); in that of `Cc1ccc2nc(/C(C#N)=C\c3ccc(OC(=O)c4cccs4)cc3)[nH]c2c1`, -67.5% (active).
In the case of `N#Cc1ccc(CSc2nnc3ccccn23)cc1` it was -25.8% (inactive).
In the case of `CC(C)NC(=O)C(=O)NCCCOC(C)C` it was -7.97% (inactive); in that of `Cc1cc(C)c2oc(-c3cccc(NC(=O)c4cccc(F)c4)c3C)nc2c1`, -0.821% (inactive); in that of `COc1ccc(C(=O)COC(=O)C(O)c2ccccc2)c(OC)c1` (configuration not stated), -26% (inactive).
As for `Cc1cc(=O)oc2cc(OCC3CC(c4ccccc4Cl)=NO3)ccc12` (configuration not stated), the activity change, negative = inhibition was -90.9% (active).
`O=C(CNS(=O)(=O)c1ccc2ccccc2c1)Nc1ccc(F)c(F)c1F`: the activity change, negative = inhibition was 0% (inactive).
In the case of `CCc1nc2onc(C)c2c(=O)n1CC(=O)O` it was 9.29% (inactive); in that of `Cc1cc(=O)n(C)c(=O)n1CCCNc1ccccc1`, -33.2% (inactive).
In the case of `Cc1ccc(C)c(S(=O)(=O)N2CCN(c3ncnc4sccc34)CC2)c1` it was -96.6% (active).
In the case of `COc1ccc(CCNC(=O)Cn2c(=O)cc(C(F)(F)F)c3c(C)nn(C)c32)c(OC)c1` it was 21.9% (inactive); in that of `CCc1ccc(NC(=O)c2cc(S(=O)(=O)NC3CCCCCC3)ccc2F)cc1`, -39.6% (inactive).
With `Cc1ccccc1-n1c(=O)c2ccccc2n(Cc2ccc(F)cc2)c1=O`, the activity change, negative = inhibition was -13.5% (inactive).
Regarding `Cc1ccc(S(=O)(=O)N(C)C)cc1NC(=O)COC(=O)/C=C/c1cccs1`, the activity change, negative = inhibition is -32.1% (inactive).
In the case of `CCOc1ccc(N(CC)C(=O)c2noc3c2COc2ccc(C)cc2-3)cc1` it was -7.27% (inactive); in that of `COc1ccc(-c2noc(CSc3nc4ccc(C)cc4[nH]3)n2)cc1`, -38.7% (inactive); in that of `Cc1ccc(S(=O)(=O)NC2CCCCCC2)cc1C(N)=O`, -23.9% (inactive).
In the case of `COc1cc(C=C(OC(C)=O)c2ccc3c(c2)OCO3)cc(OC)c1OC` it was 62.8% (inactive).
Turning to `COc1ccc(C2=NC3(CCCCC3)N(CC(=O)Nc3ccc(C(C)C)cc3)C2=O)cc1`, the activity change, negative = inhibition was -14.7% (inactive).
In the case of `COc1cccc2cc(-c3nc(Cl)c4c5c(sc4n3)CC(C)CC5)c(=O)oc12` (configuration not stated) it was 7.76% (inactive); in that of `COc1ccccc1N1CCN(c2ccc(=O)n(CC(=O)NCc3ccc(OC(C)C)cc3)n2)CC1`, 13.7% (inactive).
In the case of `CCOC(=O)CSc1ccccn1` it was -102% (active); in that of `O=C(Nc1c[nH]c(=O)[nH]c1=O)OCc1ccccc1`, 46% (inactive).
In the case of `Cc1cc(C(=O)Nc2cccc(C(F)(F)F)c2)c2c(C)nn(-c3cccc(F)c3)c2n1` it was -98.1% (active).
On to `Cc1ccoc1C(=O)Nc1cccc(Oc2ccccc2)c1`, for which the activity change, negative = inhibition is 16.8% (inactive).
Turning to `CCc1ccccc1OCCSc1nc(-c2cccs2)nc2cc(=O)[nH]n12`, the activity change, negative = inhibition was -12.5% (inactive).
In the case of `O=C(Cc1ccc(F)cc1)N1CCN=C1SCc1cccc([N+](=O)[O-])c1` it was 35.3% (inactive); in that of `[O-][n+]1onc2c1CCc1[nH]c(-c3ccccc3)nc1-2`, -99.3% (active).
In the case of `CCOc1ccc2nc(N3CCCC(C(=O)Nc4cc(C)ccc4C)C3)sc2c1` (configuration not stated) it was 69.3% (inactive).
In the case of `CC[C@H](C)C(=O)N[C@H]1CCCN1C(=O)/C=C/c1ccccc1` it was -28.4% (inactive).
As to `Cc1ccc(O)c(-c2cc(C(=O)NCc3ccccc3)[nH]n2)c1`, the activity change, negative = inhibition is 1.75% (inactive).
In the case of `CCC1CCCCN1C(=O)Cn1c(=O)n(CCCCCC(=O)NCc2ccccc2)c(=O)c2sccc21` (configuration not stated) it was -18.6% (inactive); in that of `COCCNC(=O)c1ccc2c(c1)N=C(C)c1cc(C)ccc1S2`, -83.7% (active).
In the case of `CCOC(=O)c1cc2c(n(-c3ccc(C)cc3)c1=O)CCCC2=O` it was -27.5% (inactive); in that of `CCOc1ccccc1CNC(=O)C1CCCN(S(=O)(=O)c2ccc3c(ccn3C)c2)C1` (configuration not stated), -5.75% (inactive); in that of `CCOc1cc(/C=C(/C#N)c2ccc(Cl)cc2)cc(Cl)c1OCC(=O)O`, -79.4% (active).
In the case of `O=C(NC(c1ccc(Cl)cc1)c1cnccn1)C1CCN(Cc2ccc(Cl)cc2)CC1` (configuration not stated) it was 18.3% (inactive); in that of `C/C(=N/NC(=O)c1ccc(Br)o1)c1ccc(C)o1`, 80.2% (inactive).
For the molecule `COc1cccc2c1cc1c(=O)n(CC(=O)N3CCN(c4cccc(Cl)c4)CC3)nc(C)n12`, the activity change, negative = inhibition is 50.4% (inactive).
